Where a name gives a salt, the structure may show the parent alone. ± gives the standard deviation or the standard deviation of the averaged measurements.
Key:
Settings in all cases: 25 µM; exposure: 24-48 hpf
[1] = test system: Danio rerio Tg(wt1b:EGFP) embryo, pronephros; test: glomerular separation, fold change vs DMSO control; higher = glomeruli further apart (abnormal)
In short: (§1)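 Dechorionated Tg(wt1b:EGFP) zebrafish embryos were exposed to 25 μM compound in 0.5% DMSO, HEPES-buffered E3 with 0.003% PTU, from 24 to 48 hpf at 28.5°C. Pronephroi were imaged dorsally in agarose-filled 96-well plates (470 nm, 10 z-slices). On maximum projections, 16 reference points were set manually in Fiji and a macro computed distances and angles. Values more than 2 SD from the feature mean were excluded. Each feature is a fold change relative to the mean of same-day DMSO controls.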

[2] = test system: Danio rerio Tg(wt1b:EGFP) embryo, pronephros; test: glomerular width (mean of left and right), fold change vs DMSO control; higher = wider glomerulus
In short: as §1

[3] = test system: Danio rerio Tg(wt1b:EGFP) embryo, pronephros; test: fraction of imaged embryos annotated as normal kidney; higher = less nephrotoxic; extreme values may be limits of the assay
In short: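 Zebrafish embryos carrying Tg(wt1b:EGFP) were dechorionated and exposed to 25 μM compound (0.5% DMSO) between 24 and 48 hpf at 28.5°C. Their pronephroi were imaged by widefield fluorescence, and each embryo was classed by hand from maximum projections. The measure is the fraction of embryos per treatment falling in the normal-kidney category.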

[4] = test system: Danio rerio Tg(wt1b:EGFP) embryo, pronephros; test: pronephric angle neck segment to proximal convoluted tubule (mean of left and right), fold change vs DMSO control; higher = larger pronephric angle
In short: as §1

SMILES | glomerular separation [1] | glomerular width [2] | fraction of imaged embryos annotated as normal kidney [3] | pronephric angle neck segment [4]
O=C1CC[C@@H](C(=O)N2CSC[C@H]2C(=O)O)N1 [Pidotimod] | 1.03 ± 0.42 | 1.05 ± 0.025 | 0.917 | 1.003 ± 0.0016
CN1CCN(C2=Nc3cc(Cl)ccc3Nc3ccccc32)CC1 [Clozapine] | 0.792 ± 0.2 | 1.05 ± 0.011 | 1 | 0.975 ± 0.058
CCN(CC)C(=O)N1CCN(C)CC1 [Diethylcarbamazine citrate] | 0.96 ± 0.28 | 0.958 ± 0.028 | 0.909 | 1.05 ± 0.02
Cc1ccnc(NS(=O)(=O)c2ccc(N)cc2)n1 [Sulfamerazine] | 0.775 ± 0.22 | 1.03 ± 0.011 | 0.909 | 0.974 ± 0.085
CC=CC(=O)N(CC)c1ccccc1C [Crotamiton] | 0.867 ± 0.16 | 0.96 ± 0.038 | 1 | 1 ± 0.019
O=C(CCCN1CC=C(n2c(=O)[nH]c3ccccc32)CC1)c1ccc(F)cc1 [Droperidol] | 1.38 ± 0.42 | 0.84901 ± 0.00078 | 0.667 | 1.04 ± 0.046
N=C(N)N1CCc2ccccc2C1 [Debrisoquin sulfate] | 1.02 ± 0.24 | 0.9804 ± 0.0064 | 0.667 | 1.01 ± 0.01
CNCCC(Oc1ccc(C(F)(F)F)cc1)c1ccccc1 (configuration not stated) [Fluoxetine hydrochloride] | 1.23 ± 0.69 | 0.903 ± 0.041 | 0.583 | 1.04 ± 0.054
CCOC(=O)C1=C(COCCN)NC(C)=C(C(=O)OC)C1c1ccccc1Cl (configuration not stated) [Amlodipine] | 0.923 ± 0.2 | 1.03 ± 0.085 | 1 | 0.983 ± 0.029
CCOC(=O)NNc1nncc2ccccc12 [Todralazine hydrochloride] | 0.937 ± 0.25 | 0.993 ± 0.06 | 0.917 | 0.963 ± 0.031
CCOc1ccccc1OC(c1ccccc1)C1CNCCO1 (configuration not stated) [Reboxetine mesylate] | 1.16 ± 0.43 | 1 ± 0.077 | 0.909 | 0.99 ± 0.0046
Cc1ncc(C[n+]2csc(CCO)c2C)c(N)n1 [Thiamine hydrochloride] | 0.951 ± 0.4 | 1.1 ± 0.036 | 0.917 | 0.994 ± 0.025
CC(C)(C)C(=O)OCOC(=O)[C@@H]1N2C(=O)[C@@H](NC(=O)[C@H](N)c3ccccc3)[C@H]2SC1(C)C [Pivampicillin] | 1.14 ± 0.47 | 1 ± 0.011 | 1 | 0.9619 ± 0.0073
C#CCN(C)Cc1ccccc1 [Pargyline hydrochloride] | 1.04 ± 0.29 | 1.09 ± 0.052 | 0.833 | 0.95 ± 0.015
Nc1ccn([C@@H]2O[C@H](CO)[C@@H](O)C2(F)F)c(=O)n1 [Gemcitabine] | 0.851 ± 0.34 | 0.99 ± 0.053 | 0.917 | 1.03 ± 0.039
CC1CNc2c(cccc2S(=O)(=O)N[C@@H](CCCNC(=N)N)C(=O)N2CC[C@@H](C)C[C@@H]2C(=O)O)C1 (some centres not stated) [Argatroban] | 1.4 ± 1 | 0.949 ± 0.041 | 0.909 | 0.997 ± 0.04
COc1ccccc1OCCNCC(O)COc1cccc2[nH]c3ccccc3c12 (configuration not stated) [Carvedilol] | 1.02 ± 0.41 | 1.048 ± 0.0037 | 0.8 | 0.958 ± 0.019
COC(=O)C1=C(C)NC(C)=C(C(=O)OCCN(C)Cc2ccccc2)C1c1cccc([N+](=O)[O-])c1 (configuration not stated) [Nicardipine hydrochloride] | 1.13 ± 0.73 | 1 ± 0.027 | 0.909 | 1.01 ± 0.036
NC(=O)N/N=C/c1ccc([N+](=O)[O-])o1 [Nitrofural] | 0.881 ± 0.24 | 1.02 ± 0.047 | 1 | 0.982 ± 0.017
CCCCCCNC(=O)n1cc(F)c(=O)[nH]c1=O [Carmofur] | 8.71 ± 3.1 | 0.552 ± 0.03 | 0 | 1.72 ± 0.072
COc1ccccc1N1CCN(CCCCNC(=O)c2ccc3ccccc3c2)CC1 | 0.691 ± 0.17 | 1.02 ± 0.049 | 0.917 | 0.969 ± 0.018
CCCC(C(=O)OCCN(CC)CC)(c1ccccc1)c1ccccc1 [Proadifen hydrochloride] | 0.771 ± 0.16 | 1.09 ± 0.071 | 0.889 | 1.03 ± 0.037
CCCCC(O)c1ccccc1 (configuration not stated) [Fenipentol] | 1.17 ± 0.29 | 0.993 ± 0.03 | 0.833 | 0.967 ± 0.017
COc1cccc(N(C)C(=S)Oc2ccc3c(c2)CCCC3)n1 [Liranaftate] | 1.14 ± 0.62 | 1.025 ± 0.0045 | 0.667 | 1.06 ± 0.033
CCOC(=O)[C@H](CCc1ccccc1)N[C@@H](C)C(=O)N1Cc2ccccc2C[C@H]1C(=O)O [Quinapril hydrochloride] | 0.927 ± 0.39 | 0.987 ± 0.012 | 1 | 0.99 ± 0.015
CNC(=C[N+](=O)[O-])NCCSCc1csc(CN(C)C)n1 [Nizatidine] | 0.966 ± 0.41 | 0.9023 ± 0.0037 | 0.917 | 1.01 ± 0.043
Nc1nc(N)c2nc(-c3ccccc3)c(N)nc2n1 [Triamterene] | 1.02 ± 0.42 | 0.902 ± 0.0063 | 0.75 | 0.935 ± 0.046
CO/N=C(\C(=O)N[C@@H]1C(=O)N2C(C(=O)OC(C)OC(C)=O)=C(COC(N)=O)CS[C@H]12)c1ccco1 (some centres not stated) [Cefuroxime axetil] | 1.21 ± 0.5 | 1.02 ± 0.023 | 0.917 | 1.04 ± 0.088
